Results from PMC5913336, “True equilibrium measurement of transcription factor-DNA binding affinities using automated polarization microscopy”.

Target: T1, Kni (Drosophila melanogaster, UniProt P10734 2-102)
T1 sequence: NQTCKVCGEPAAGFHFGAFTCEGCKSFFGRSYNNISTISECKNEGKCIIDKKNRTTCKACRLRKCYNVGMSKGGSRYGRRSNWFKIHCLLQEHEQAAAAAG
Assay: FP; 33 mM phosphate pH 7.0, 90 mM NaCl, 0.01% Tween 20, 0.1 mM DTT, 0.5% agarose; room temperature
Conditions: tags: N-GST (pGEX-6P-1, kept); dsDNA, one strand shown

Sequence	binding signal	Kd
CAAACCTAGAGCACT	16.3 Kd / Kd of best base at the position	–
CAAAACTACAGCACT	52.4 Kd / Kd of best base at the position	–
CAAAGCTAGAGCACT	16.3 Kd / Kd of best base at the position	–
CAAAACTAGAGCAAT	2.66 Kd / Kd of best base at the position	–
CAAAACTAGAACACT	3.87 Kd / Kd of best base at the position	–
CAACACTAGAGCACT	31.8 Kd / Kd of best base at the position	–
CAAAAGTAGAGCACT	1.65 Kd / Kd of best base at the position	–
CTAAACTAGAGCACT	1.45 Kd / Kd of best base at the position	–
CAAAACTAGCGCACT	9.49 Kd / Kd of best base at the position	–
CATAACTAGAGCACT	1.93 Kd / Kd of best base at the position	–
CAAAACTAGAGCCCT	12.1 Kd / Kd of best base at the position	–
CGAAACTAGAGCACT	1.31 Kd / Kd of best base at the position	–
CAAAACTAGAGCACG	2.74 Kd / Kd of best base at the position	–
CAAAACTAGAGTACT	5.23 Kd / Kd of best base at the position	–
AAAAACTAGAGCACT	1.14 Kd / Kd of best base at the position	–
CAAAACTAGAGCGCT	3.42 Kd / Kd of best base at the position	–
CAAAACGAGAGCACT	3.56 Kd / Kd of best base at the position	–
CAAAACTATAGCACT	12.9 Kd / Kd of best base at the position	–

Sequence	binding signal	Kd
CAAAACTAGAGCAGT	2.97 Kd / Kd of best base at the position	–
CAAGACTAGAGCACT	9.44 Kd / Kd of best base at the position	–
CAAATCTAGAGCACT	2.46 Kd / Kd of best base at the position	–
CAATACTAGAGCACT	6.63 Kd / Kd of best base at the position	–
CAAAACTAGAGGACT	36 Kd / Kd of best base at the position	–
CAAAACTAGATCACT	1.39 Kd / Kd of best base at the position	–
CAGAACTAGAGCACT	1.99 Kd / Kd of best base at the position	–
CAAAACTCGAGCACT	9.21 Kd / Kd of best base at the position	–
CAAAACTAGAGAACT	69.3 Kd / Kd of best base at the position	–
CACAACTAGAGCACT	2.2 Kd / Kd of best base at the position	–
CAAAACTAGAGCACA	2.62 Kd / Kd of best base at the position	–
CAAAACCAGAGCACT	2.45 Kd / Kd of best base at the position	–
TAAAACTAGAGCACT	1.43 Kd / Kd of best base at the position	–
CAAAACTAGAGCACT	–	~1.8 nM
CAAAACAAGAGCACT	7.6 Kd / Kd of best base at the position	–
CAAAACTAGACCACT	3.9 Kd / Kd of best base at the position	–
CAAAACTAGAGCTCT	7.77 Kd / Kd of best base at the position	–
CAAAAATAGAGCACT	2.52 Kd / Kd of best base at the position	–

Target: T2, Pan (Drosophila melanogaster, UniProt P91943 258-356)
T2 sequence: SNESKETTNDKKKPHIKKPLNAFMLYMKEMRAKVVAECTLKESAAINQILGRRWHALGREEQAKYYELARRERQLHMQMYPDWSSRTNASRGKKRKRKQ
Assay: as above
Conditions: tags: N-GST (pGEX-6P-1, kept); dsDNA, one strand shown

Sequence	Kd	binding signal
AGTCTTTGATAAA	~73 nM	–
AGACTTTGATAAA	–	1.18 Kd / Kd of best base at the position
AGTCTTTGATCAA	–	2.02 Kd / Kd of best base at the position
